Most compounds without a hit are left out; they make up all but 6.2% or so of the library.
Lassa entry inh – qHTS for Inhibitors of binding or entry into cells for Lassa Virus; Lassa virus pseudotype entry inhibition, cell reporter; Potency, µM (doses to about 37.9 µM), without a hit: top-dose activity change, negative = inhibition, most hits filed as inhibitors; 1.2% of 300,000 active; calls by dose curve; tested in HEK293 cells; also: potency is read from the fitted curve at half-maximal effect; nearly all actives have a fitted effect of over 50% in size
HCMV antiviral – qHTS Assay for inhibitors of the human cytomegalovirus (HCMV); HFF cells, HCMV-luciferase reporter, 72 h; stronger effect = lower value; activity change, negative = inhibition, % at 57.5 µM; 4.5% of 410,000 active; in the data active = activity change below about -60%; inconclusive = no clear call, values can overlap the other calls; inactive = above about -39%
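Screen run at 2 compound doses on HFFs infected with reporter HCMV, MOI 1 PFU/cell. Luciferase activity from cell lysates at 72 h post infection gave inhibition relative to buffer-only and Salinomycin wells.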
FMDV inh – High Throughput Screening for Foot and Mouth Disease Virus Antivirals; FMDV antiviral cell-based qHTS; Potency, µM (top dose mostly 57.9 µM), for the others: top-dose activity change, negative = inhibition, most hits filed as inhibitors; 1.2% of 410,000 active; AID 1159524, 2015; calls by dose curve; tested in HEK293T cells; also: read-out not given here; potency is read from the fitted curve at half-maximal effect; nearly all actives have a fitted effect of over 45% in size
MARV entry inh – qHTS for inhibitors of binding or entry into cells for Marburg Virus. Marburg virus pseudotyped entry inhibition, cell reporter. Potency, µM (series often up to 37.8 µM), for the others: at the highest dose activity change, negative = inhibition, most hits filed as inhibitors. 1.8% of 300,000 active. AID 540276, 2011; calls by dose curve; tested in HEK293 cells; also: potency is read from the fitted curve at half-maximal effect
* hit, by the source's call; ? = inconclusive; / = not tested or not shown; + = active, no number; [ ] = another dose, or the depositor's remark. % is scaled to controls: 0 for no effect and ±100 for the full control effect.

SMILES | Lassa entry inh | HCMV antiviral | FMDV inh | MARV entry inh
CC(O)(c1cccnc1)c1nc(-c2cccc(C#N)c2)cs1 (stereo not given) | / | 13 | -11% | /
COc1cc(=O)n2c(c1C(=O)N(C)Cc1nonc1C)CCN(C(=O)c1cc(C)cc(C)c1)CC2 | / | / | 15% | /
CC1CCCN(c2ncnc3c2cnn3-c2ccc(F)cc2)C1 (stereo not given) | -5%[46.1 µM] | -80* | 18µM* | /
COc1cccc(Cn2cc(C)cc(NC(=O)NCc3ccccc3)c2=O)c1 | / | 11 | 35% | /
CCc1cccc2c1NC(=O)C21N2CCCC2C(C(=O)c2ccc3ccccc3c2)C12C(=O)Nc1ccccc12 (stereo not given) | ? | -93* | -21% | 10µM*
CC(=O)c1ccc(N2CCN(C(=O)C3CCN(S(=O)(=O)c4c(C)noc4/C=C/c4ccc(C)cc4)CC3)CC2)cc1 | -1%[46.1 µM] | -24 | -23% | /
COc1ccc(-c2nc3ccccc3o2)cc1NC(=O)c1cccc2c(Cl)cccc12 | 21%[46.1 µM] | 21 | 5% | 6%[46.1 µM]
O=C(Nc1cccc(C(F)(F)F)c1)c1cccn(Cc2ccc3c(c2)OC(F)(F)O3)c1=O | 7% | -16 | -24% | ?
C[C@@H]1CN([C@@H](C)CO)C(=O)CCCn2cc(nn2)CO[C@H]1CN(C)S(C)(=O)=O | / | 17 | / | /
Cc1cccc2nc(CNC(=O)CN3Cc4ccccc4OC(c4ccccc4F)C3)cn12 (stereo not given) | / | / | 7% | /
COc1cccc(-c2cn3c(n2)sc2cc(C(=O)NCCCc4ccccc4)ccc23)c1 | -15%[46.1 µM] | / | 9% | /
CCOC(=O)C1=CCN(S(=O)(=O)c2ccc(C)cc2)C1c1ccc(CC)cc1 (stereo not given) | / | -97* | -15% | /
Cc1cc(NC(=O)COC(=O)c2ccccc2S(=O)(=O)N(C)c2ccccc2)no1 | 2.5µM* | -101* | ? | ?
C/C(CC1CC2=C(CC1(C)C)C(C)(C)CCC2)=N\NC(N)=S (stereo not given) | ? | -65* | ? | ?
CCOc1ccccc1NC(=O)CSc1nc2cc(O)ccc2c(=O)n1-c1ccc(OC)c(OC)c1 | / | -72* | ? | /
Cc1nn(Cc2ccccc2)c2sc(C(=O)N3CCN(Cc4ccc5c(c4)OCO5)CC3)cc12 | ? | -12 | 32µM* | ?
COc1cccc(-c2nc(CS(=O)CC(=O)N3CCN(c4cccc(C(F)(F)F)c4)CC3)c(C)o2)c1 (stereo not given) | -22%[46.1 µM] | ? | ? | /
CCc1ccc(/C=C2/SC(=S)NC2=O)cc1 | 0% | / | / | ?
CCOC1=CC(=O)N(CCC(=O)NCc2ccc(C)cc2)C1 | / | 2 | / | /
COc1cc(CC(=O)OCC(=O)Nc2sccc2C(N)=O)cc(OC)c1OC | ? | -39 | ? | 11µM*
Cc1ccc(C)c(CNC(=O)c2ccc3c(c2)nc2n3CCCCC2)c1 | 7.9µM* | -23 | 20% | /
COc1cccc(NC(=O)c2cc(-c3ccccn3)nc3ccccc23)c1 | -5% | 0 | -23% | -15%
Cc1occc1C(=O)N/N=C/C=C\c1ccccc1[N+](=O)[O-] | 5% | -75* | 26% | 26%[46.1 µM]
CC1(C(=O)Nc2cccc(NS(C)(=O)=O)c2)CCN1CCc1ccccc1 (stereo not given) | / | -19 | -19% | /
O=C(Oc1ccc2ccccc2c1Br)N1CCCCCC1 | 3.3µM* | -82* | 0% | 1.2µM*
SMILES | Lassa entry inh | HCMV antiviral | FMDV inh | MARV entry inh
CCOC(=O)c1cnc(-n2nc(C)cc2C)nc1Nc1ccc(N(C)C)cc1 | 7.3µM* | -5 | -17% | ?
Cc1ccc(NC(=O)c2ccoc2)cc1-c1ccc(C(=O)NCC2CC2)cc1 | 3.1µM* | / | / | /
N#CC1c2ccccc2-n2nncc2CN1S(=O)(=O)c1ccc(Cl)cc1 (stereo not given) | / | -14 | 3% | /
COC(=O)C1=C(c2cc3ccccc3s2)C[C@@H]2CC[C@H]1N2C(=O)NCC1CC1 | / | -32 | -29% | /
CC(C)C(NC(=O)c1ccoc1)c1nnc2n1CCN(Cc1ccc3c(c1)Cc1ccccc1-3)CC2 (stereo not given) | / | / | -12% | /
Cc1ccccc1NC(=S)c1ccc2ccccc2n1 | / | -63* | 27% | /
O=c1[nH]c2ccccc2n1C1CCN(C(c2nnnn2-c2ccc3c(c2)OCCO3)C2CC2)CC1 (stereo not given) | / | ? | -19% | /
COc1ccc(CC(=O)Nc2nc3c(s2)CCCC3)cc1 | 4µM* | -37 | 17% | 2.5µM*
Nc1nnc(SCc2ccc(Cl)cc2)s1 | 17% | -15 | -10% | 6%
CN1CCN(c2ccc(Nc3nccc4[nH]c(-c5cccnc5)cc34)cc2)CC1 | / | 42 | / | /
CCc1cccc(NC(=O)CCc2c(C)nn(-c3ccc(N4CCOCC4)nn3)c2C)c1 | 0%[46.1 µM] | 45 | 5% | 0%[46.1 µM]
Nc1c(Cl)nc(-c2ccccc2)nc1Cl | / | -72* | 22% | /
O=C(COC(=O)C1(c2ccccc2F)CCCC1)NCc1ccc2c(c1)OCO2 | ? | -60* | 0% | -7%
CC1=C(C(=O)Nc2ccc(Cl)cc2)C(c2ccccc2C)n2ncc(C(=O)Nc3ccc(C)cc3)c2N1 (stereo not given) | ? | -32 | -16% | 5.6µM*
CCOC(=O)CC(=O)Nc1ncnc2c1C(c1ccccc1)c1c(ccc3ccccc13)O2 (stereo not given) | / | 15 | ? | /
COc1ccc(S(=O)(=O)NCCc2csc(-c3ccc(F)cc3)n2)cc1F | -16%[46.1 µM] | -9 | 0% | /
CCOC(=O)N1CCN(c2nc(CN3CCCCC3CCO)nc3c(C)cccc23)CC1 (stereo not given) | / | / | -10% | /
Cc1c(C(=O)NCc2ccco2)cnn1-c1ncc2c(n1)-c1ccccc1CC2 | / | / | 48% | /
CCc1cccc(C)c1NC(=S)NCCc1c(C)[nH]c2ccc(C)cc12 | ? | -72* | 18% | ?
O=C(Cc1n[nH]c(=O)c2ccccc12)OCC(=O)c1ccc(F)cc1 | 8%[46.1 µM] | 16 | -22% | ?
Cc1cc(-c2ccccc2)cc(C)[n+]1Cc1ccccc1 | / | -93* | ? | /
O=c1c(Cl)c(Cl)cnn1Cc1ccccc1Cl | 13µM* | -101* | 25µM* | 6.5µM*
COc1ccc(-n2ncc(C(=O)Nc3ccc4c(c3)OCCO4)c2C2CCN(C(=O)OC(C)(C)C)CC2)cc1 | ? | + | -8% | /
CCCCCCCCSC1=CC(=O)C(OC)=C(OC)C1=O | / | -87* | 18µM* | /
CC(=O)c1cccc(NC(=O)CCS(=O)(=O)c2ccc(Br)s2)c1 | 3%[46.1 µM] | ? | -11% | ?
SMILES | Lassa entry inh | HCMV antiviral | FMDV inh | MARV entry inh
Cc1ccc2[nH]cc(C(c3ccccc3)c3cccs3)c2c1 (stereo not given) | -11%[46.1 µM] | -79* | ? | ?
CCOC(=O)c1sc(NC(=O)CCN2CCN(C)CC2)c(C(=O)OCC)c1C | 11µM* | ? | -20% | 0%
C=C(c1ccccc1)[C@@H](C#N)C1CCCC1 | / | -15 | / | /
Cc1nc2ccccn2c(=O)c1NC(=O)c1ccccc1Cl | 6%[46.1 µM] | 83 | 6% | /
CCn1c(SCc2ccccc2)nc2ccccc2c1=O | 3%[46.1 µM] | ? | 8% | -20%[46.1 µM]
COc1ccc(/C=C/C(=O)C2CC2)cc1COc1cccc(C)c1C | 7.1µM* | 25 | ? | ?
COc1ccc(S[C@]2(c3nc(C)no3)CC(=O)N(c3ccccc3)[C@@H]2c2ccc(OC)cc2)cc1 | / | -28 | / | /
CCn1cc(C(=O)NCc2ccc3c(c2)OCO3)c(=O)c2cc(F)c(N3CCN(C(=O)c4ccco4)CC3)cc21 | ? | -73* | 14µM* | ?
C/C(=N\Nc1nc(C(C)(C)C)cs1)c1ccc(O)cc1 | / | -22 | 0% | /

From PubChem BioAssay
